HCV inhibitor = inhibitors of hepatitis C virus infection; Potency, µM (highest dose often 41.8 µM), inactives show at the top dose activity change, negative = inhibition, actives largely listed as inhibitors; 3.4% of 340,000 active; Huh7.5.1 HCVcc-Cre infection, luciferase reporter, 44 h
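Reporter virus HCVcc-Cre (~0.5 moi) infects cells exposed to compound; seeding density 1,000 cells/well with 4 h settling beforehand. Luminescence, 15 sec read, taken 44 h post-infection following a 15 min RT substrate incubation.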
AmpC inh detg = AmpC beta-lactamase inhibition with detergent present. AID 485294. Potency, µM (titrated, usually from 114 µM), inactives show at the highest dose activity change, negative = inhibition, usual class: inhibitors. P00811. AmpC hydrolysis of nitrocefin, absorbance 480 nm, 0.01% Triton. 0.041% of 370,000 active;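 also: 0% = no-compound wells and -100% = no-enzyme wells; nearly all actives have a fitted effect of over 25% in size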
Target sequence (P00811 whole entry, looked up): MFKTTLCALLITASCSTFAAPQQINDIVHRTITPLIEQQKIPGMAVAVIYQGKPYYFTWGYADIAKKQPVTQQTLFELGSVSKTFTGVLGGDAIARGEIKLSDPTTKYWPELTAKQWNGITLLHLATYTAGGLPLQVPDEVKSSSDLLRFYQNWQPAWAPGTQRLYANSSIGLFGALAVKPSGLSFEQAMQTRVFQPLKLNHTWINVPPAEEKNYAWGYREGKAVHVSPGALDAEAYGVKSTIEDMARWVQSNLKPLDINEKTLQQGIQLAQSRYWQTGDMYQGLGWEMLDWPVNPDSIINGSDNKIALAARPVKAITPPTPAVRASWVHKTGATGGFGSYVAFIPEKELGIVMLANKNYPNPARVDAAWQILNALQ
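20 mM phosphate pH 7.0 + 0.01% (detergent screen) or 0.0001% Triton X-100; 5.3 nM AmpC reagent; cpd preinc 15 min RT; nitrocefin (800 uM stock) to start; A480 q20 s × 4 min; Activity was normalised to no-enzyme and no-compound control wells.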
AMA1-RON2 inh = disrupts binding of P. falciparum AMA1 to RON2 | AID 720542 | AlphaScreen AMA1-biotinylated RON2 peptide binding | Potency, µM (doses to about 58.2 µM), without a hit: at the top dose activity change, negative = inhibition, hits mostly inhibitors | 0.2% of 360,000 active;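 also: 0% = vehicle wells and -100% = peptide control; nearly all actives have a fitted effect of over 45% in size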
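AMA1 (3D7) with his tag at 25 nM final met compounds first, then biotinylated RON2 peptide at 25 nM; detection used donor plus acceptor beads, 10 µg/mL apiece, read by AlphaScreen after 30 min at room temperature.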
Pf growth 48h = inhibits P. falciparum growth in the first generation, 48 h; P. falciparum luciferase growth in erythrocytes, 48 h; Potency, µM (series often up to 28.7 µM), for inactives: at the top dose activity change, negative = inhibition, usual class: inhibitors; 5.9% of 310,000 active; AID 504832
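First compound was added to culture medium, then infected red cells at 0.1% parasitemia and 2% hematocrit (final). After incubation at 37 C under 5% CO2, luciferase detection reagent was dispensed and light output recorded.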
Pf growth 96h = P. falciparum growth inhibition at 96 hour, primary screen for plastid delayed-death inhibitors; 6.9% of 320,000 active; Potency, µM (top dose mostly 28.7 µM), for the others: at the top dose activity change, negative = inhibition, usual class: inhibitors; AID 504834; P. falciparum luciferase reporter growth, 96 h
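Erythrocytes infected with luciferase-expressing P. falciparum were dispensed at 2% hematocrit and 0.05% parasitemia (final), then incubated with compounds 96 hours at 37 C in 5% CO2. Luminescence after detection reagent addition reported growth.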
AmpC no deterg = AmpC beta-lactamase inhibition without detergent | P00811 | AmpC nitrocefin hydrolysis, absorbance 480 nm, 0.0001% Triton | Potency, µM (highest dose often 57.1 µM), for the others: top-dose activity change, negative = inhibition, most hits filed as inhibitors | 0.52% of 330,000 active;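 also: plate controls were no compound for no effect and no enzyme for full effect; nearly all actives have a fitted effect of over 20% in size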
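AmpC (5.3 nM in the dispensed reagent) in 20 mM phosphate pH 7.0 with 0.01% (detergent screen) or 0.0001% Triton X-100 was preincubated with compounds for 15 min at room temperature. Nitrocefin was then added from an 800 uM solution, and hydrolysis was followed at 480 nm.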
* hit, by the source's call; ? = inconclusive; nt = not tested or not shown; [ ] = another dose, or the depositor's remark. The list is not random: actives were taken first. Their share in the collection is about 11%. Calls follow the shape of the dose curve; as a rule, active = well fitted curve in the direction sought with a large enough effect; inconclusive = small, poorly fitted or top-dose-only effect, or another doubt; inactive = no such curve, though single readings can be large; an effect the other way counts as inactive or inconclusive. Unless noted, % is scaled to controls: 0 for no effect and ±100 for the full control effect; potency is read from the fitted curve at half-maximal effect.

SMILES | HCV inhibitor | AmpC inh detg | AMA1-RON2 inh | Pf growth 48h | Pf growth 96h | AmpC no deterg
COc1ccc(S(=O)(=O)N2CCCCCC2)cc1C(=O)NCc1ccco1 | 7% | nt | 6% | nt | nt | -12%
Cn1c(=O)c2c(c3ccccc31)OC(=O)CC2c1cccc(F)c1 (centres undefined) | nt | 1% | nt | nt | nt | nt
O=S(=O)(c1ccc(N=C2NN=C(c3cc(F)ccc3F)CS2)cc1)N1CCOCC1 | 22µM* | 2% | 18% | 2.3µM* | ? | 32%
Cc1cccc(N2C(=S)NC3c4ccccc4OC2(C)C3C(=O)N(C)C)c1 (centres undefined) | 8% | -7% | 0% | 4% | 9.3µM* | 45%
O=c1c2ccccc2nc(/C=C/c2ccccc2)n1-c1ccc(O)cc1 | ? | 3% | -13% | 12%[0.00184 µM] | ? | -20%
CCCN(Cc1nnc(-c2ccccc2Cl)o1)C(=O)c1ccc(C)c(S(=O)(=O)N2CCOCC2)c1 | -8% | ? | 6% | ? | ? | 137%
Cc1nn2c(N3CCN(C(=O)c4ccco4)CC3)cc(C(C)(C)C)nc2c1-c1ccccc1 | 13% | -8% | 0% | ? | 4.7µM* | -1%
Cc1ccc(NC(=O)C2CCCN(S(=O)(=O)c3cccc4nsnc34)C2)cc1C (centres undefined) | nt | 0% | nt | nt | nt | nt
CCCCCOc1ccc(C(=O)NCC2(c3ccccc3)CCOCC2)cc1 | nt | 6% | -4% | 13µM* | ? | 122%
COc1ccc2ccc(O)c(CN3CC=C(c4ccccc4)CC3)c2c1 | -15% | -12% | -7% | 1.7µM* | ? | -12%
COc1ccc(N2CCN(c3cc(C)nc4ccc(OC)cc34)CC2)cc1 | 6.3µM* | -1% | ? | 13µM* | ? | 93%
CNCc1c(OCc2ccc(F)cc2)ccc2ccccc12 | -3% | 2% | 5% | 15µM* | ? | 19%
O=C(Nc1nc(-c2ccccn2)cs1)c1cccc(-n2cnnn2)c1 | ? | 4% | 25% | 1.2µM* | 0.93µM* | -21%
CCCn1c(CN(Cc2ccccc2)Cc2ccccc2)nc2c1c(=O)n(C)c(=O)n2C | 7.9µM* | -9% | -6% | ? | 9.3µM* | 130%
COc1ccc(N2CCN(C(=O)C3CCC(Cn4c(=S)[nH]c5ccccc5c4=O)CC3)CC2)cc1 (centres undefined) | 1µM* | -11% | 2% | ? | 15% | 5%
CCOC(=O)C1CCN(c2cc3c(cc2NC(=O)c2ccccc2)n(C)c(=O)n3C)CC1 | -25% | 0% | 13% | ? | ? | 4%
COc1ccc(-c2[nH]ncc2CN(C)C(C)c2cccs2)c(F)c1 (centres undefined) | -11% | -2% | 1% | -21% | 12µM* | 1%
Clc1ccc(C2=Nn3c(nnc3-c3n[nH]c4c3CCC4)SC2)cc1Cl | ? | 1% | 15% | 12µM* | ? | -5%
COc1cc(C)cc(CN2CC=C(c3ccccc3)CC2)c1O | ? | 5% | -18% | 1.2µM* | ? | 12%
CN1C[C@H](C(=O)N[C@]2(C)O[C@@]3(O)[C@@H]4CCCN4C(=O)[C@H](Cc4ccccc4)N3C2=O)C[C@@H]2c3cccc4[nH]cc(c34)C[C@H]21 | nt | nt | nt | 7.6µM* | ? | nt
O=C1NC(=O)N(c2ccccc2)C(=O)/C1=C\C=C\c1ccccc1 | ? | -3% | 3% | 3% | 23% | -54%
CC(C)Cn1c(N)c(C(=O)COC(=O)c2ccccc2F)c(=O)n(C)c1=O | 11µM* | ? | 15% | -1% | 22% | -23%[11.4 µM]
CS(=O)(=O)c1ccc([C@H](O)[C@H](CF)NC(=O)C(Cl)Cl)cc1 | nt | nt | nt | ? | 2µM* | nt
COc1ccc(-c2oc3ncn4nc(COc5ccccc5C)nc4c3c2-c2ccc(OC)cc2)cc1 | nt | 12% | nt | nt | nt | nt
COc1cccc(-c2noc(CCCC(=O)NC3CCCC3)n2)c1 | ? | ? | -8% | -6% | 2.3µM* | 5%
SMILES | HCV inhibitor | AmpC inh detg | AMA1-RON2 inh | Pf growth 48h | Pf growth 96h | AmpC no deterg
CCOC(=O)C1=C(C)Nc2sc(C(=O)c3ccc(F)cc3)c(N)c2C1c1ccc(C(=O)OC)cc1 (centres undefined) | 7.1µM* | -3% | 33% | 7.4µM* | 4.7µM* | 6%
CCOc1cccc(-c2nn(-c3ccccc3)cc2/C=C(/C#N)C(=O)NCCCn2ccnc2)c1 | 18µM* | 4% | -30% | 2.6µM* | ? | 350%
COc1ccccc1/C=C1\CCC(C2CCCC2)C1=O (centres undefined) | -10% | -2% | 12% | 57% | 15µM* | -25%
O=C(c1ccco1)N1CCN(c2cc(C(F)(F)F)nc3ncnn23)CC1 | 10% | ? | 21% | 5% | 13µM* | -12%
COc1ccc2ccc3c(c2c1)N=C[C@]1(O3)N(C)c2ccccc2C1(C)C | -4% | ? | ? | ? | 6.6µM* | -45%
COC(=O)Cn1c(CN(Cc2ccccc2)Cc2ccccc2)nc2c1c(=O)[nH]c(=O)n2C | 6% | -13% | 18% | ? | ? | 126%
CCCc1cc(C(=O)NCCc2ccccc2)no1 | 5% | -4% | 8% | 186% | -17% | 11µM*
Cc1nc2ncccn2c1-c1csc(Nc2ccc(N(C)C)cc2)n1 | -22% | -1% | 14µM* | ? | ? | 7%
CCc1ccc(NC(=O)C(=O)NCCc2csc(-c3ccc(C(F)(F)F)cc3)n2)cc1 | nt | 7% | nt | nt | nt | nt
Cc1nc(-c2ccc(C)c(N3CCN(C(=O)Nc4ccc(Br)cc4)CC3)c2)no1 | nt | 4% | nt | nt | nt | nt
CCN(Cc1ccccc1)Cc1c(O)ccc2c(=O)c(-c3ccc(Cl)cc3)coc12 | nt | 1% | nt | nt | nt | nt
COc1ccc(CC(=O)O/N=C(\N)Cc2cccc3ccccc23)cc1OC | 12% | -14% | 9% | 10µM* | 278% | 32%
O=S(=O)(CC(CN1CCCC1)N1CCCC1)c1ccc2ccccc2c1 (centres undefined) | 10µM* | ? | -15% | ? | 4.1µM* | 64%
O=S(=O)(NCC(c1cccs1)S(=O)(=O)c1ccccc1)c1ccc(F)cc1 (centres undefined) | nt | 4% | nt | nt | nt | nt
Cc1ccc(-c2nc3cc(Cl)ccc3o2)cc1NC(=O)c1cc2ccccc2o1 | nt | -3% | nt | nt | nt | nt
COc1ccc(CCNc2nc(SCc3ccccc3F)nc3ccccc23)cc1OC | nt | 8% | nt | nt | nt | nt
COc1ccc2cc(C=O)n(C)c2c1 | 4% | 1% | -2% | 14% | ? | -3%
CCOCCc1nn2c(=O)cc(COC(=O)c3ccc(NC(=O)C4CCCCC4)cc3)nc2s1 | nt | -4% | nt | nt | nt | nt
Cc1ccc(Cl)cc1-n1c(CCC(=O)O)ccc1-c1cccs1 | nt | 1% | nt | nt | nt | nt
CCOC(=O)c1[nH]c(C)c(C(=O)N2CCN(c3ccc(OC)cc3)CC2)c1C | 4% | 2% | ? | 10% | -17% | 69%
